Measurements reported in PubChem BioAssay (Tox21).
Records with an inconclusive call do not appear. Active and inactive are the calls of the source. Unless noted, calls follow the shape of the dose curve; as a rule, active = well fitted curve in the direction sought with a large enough effect in the repeat runs; inconclusive = weak or mixed curves; inactive = no such curve, though single readings can be large; an effect the other way counts as inactive or inconclusive.

Assays:
[1] = qHTS assay to identify small molecule HDAC inhibitors (AID 1259364); also: potency is read from the fitted curve at half-maximal effect;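 also: wild-type HCT-116 cells with endogenous class I/II HDAC activity; nearly all actives have a fitted effect of over 45% in size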; as to activity change, negative = inhibition: top concentration of the series differs between compounds
In short: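 Read-out: luminescence of HDAC-Glo I/II reagent, 30 min RT, reflecting class I/II deacetylase activity in whole HCT-116 cells pre-exposed 2 h to DMSO-dissolved compounds.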

[2] = qHTS assay to identify small molecule HDAC inhibitors - cell viability counter screen (AID 1259365); also: series mostly up to about 92 µM; nearly all actives have a fitted effect of over 50% in size
In short: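 After overnight seeding at 1,500 cells per well, wild-type HCT-116 cultures took up compounds in DMSO for 2hr at 37 C. Viable cell content came from luminescence with CellTiter-Glo.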

[3] = qHTS assay to identify small molecule agonists of the sonic hedgehog signaling (Shh) pathway - cell viability counter screen (AID 1259366); also: nearly all actives have a fitted effect of over 50% in size
In short: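 Same-well cytotoxicity read. Gli1-Luc reporter 3T3 cells; compounds 24hr, 37C/5% CO2; CellTiter-Fluor fluorescence.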

[4] = qHTS assay to identify small molecule antagonists of the sonic hedgehog signaling (Shh) pathway - cell viability counter screen (AID 1259367); also: nearly all actives have a fitted effect of over 55% in size
In short: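 Cells: 3T3 Gli1-Luc, 2,000/well, 4 hr pre-incubation. Compounds in DMSO, then conditioned medium. Incubation 24 hr, 37C, 5% CO2. CellTiter-Fluor at 23 hr, 1 hr, fluorescence.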

[5] = qHTS assay to identify small molecule antagonists of the sonic hedgehog signaling (Shh) pathway (AID 1259369; calls by dose curve; also: nearly all actives have a fitted effect of over 45% in size)
In short: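 For antagonist detection, the reporter line received test compounds together with conditioned medium, incubated 24hr at 37 C, 5% CO2, then luminescence was recorded following 30min room-temperature luciferase reagent incubation.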

[6] = molecular target: Estrogen receptor beta (Homo sapiens) (UniProt Q92731); assay: qHTS assay to identify small molecule agonists of the estrogen receptor beta (ER-beta) signaling pathway (AID 1259377; active = well fitted activation curve with a large enough effect in the signal ratio in the repeat runs, not every such curve was filed as active; the % refers to the signal ratio)
Sequence of Estrogen receptor beta (Homo sapiens) (Q92731 whole entry, looked up): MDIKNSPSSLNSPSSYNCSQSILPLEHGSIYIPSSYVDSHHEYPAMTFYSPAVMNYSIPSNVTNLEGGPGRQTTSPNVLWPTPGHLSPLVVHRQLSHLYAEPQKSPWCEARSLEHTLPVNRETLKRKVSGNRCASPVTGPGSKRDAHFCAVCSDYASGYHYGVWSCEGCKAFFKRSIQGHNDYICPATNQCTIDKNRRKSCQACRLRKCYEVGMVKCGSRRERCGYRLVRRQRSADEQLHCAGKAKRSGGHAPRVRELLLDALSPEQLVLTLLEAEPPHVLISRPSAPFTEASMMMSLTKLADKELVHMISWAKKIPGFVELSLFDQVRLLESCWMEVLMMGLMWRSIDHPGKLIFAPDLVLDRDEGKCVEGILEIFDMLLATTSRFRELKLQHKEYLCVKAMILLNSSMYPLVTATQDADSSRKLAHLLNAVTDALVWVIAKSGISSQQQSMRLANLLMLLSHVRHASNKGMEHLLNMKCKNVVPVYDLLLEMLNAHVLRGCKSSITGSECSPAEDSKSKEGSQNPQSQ
In short: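 Read-out: beta-lactamase FRET fluorescence. Cell line: ER-beta-UAS-bla HEK293T in 2% charcoal-stripped FBS. Exposure: 16 hr at 37C. Substrate step: 2 h at room temperature.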

[7] = molecular target: Estrogen receptor beta (Homo sapiens) (UniProt Q92731); assay: qHTS assay to identify small molecule antagonists of the estrogen receptor beta (ER-beta) signaling pathway (AID 1259378; active = well fitted inhibition curve with a large enough effect in the signal ratio in the repeat runs, not every such curve was filed as active; the % refers to the signal ratio)
In short: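 Antagonist mode: compounds added to beta-lactamase reporter HEK293T ER-beta-UAS cells stimulated with E2 (1nM final), 16 hr at 37C. LiveBLAzer B/G FRET substrate, 2 hours room temperature, fluorescence read-out.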

[8] = qHTS assay to identify small molecule agonists of the androgen receptor (AR) signaling pathway in the presence of an antagonist - cell viability counter screen (AID 1259379);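 also: MDA-kb2 human breast cancer cells carrying an MMTV luciferase reporter; series mostly up to about 92 µM; nearly all actives have a fitted effect of over 25% in size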
In short: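 Seed MDA-kb2 at 3,000 cells/well; incubate 5 hr, 37C, 0% CO2. Add nilutamide to 3.0uM final, then pin compounds at 15 concentrations. Incubate 16 hr. Add CellTiter-Fluor at 15 hr, read fluorescence after 1 hr.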

[9] = qHTS assay to identify small molecule agonists of the estrogen receptor beta (ER-beta) signaling pathway - cell viability counter screen (AID 1259380); also: nearly all actives have a fitted effect of over 30% in size
In short: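 CellTiter-Glo read, 30 min RT, same wells as bla assay; cells ER-beta-UAS-bla HEK293T; 16 hr compound, 37C; medium 2% charcoal-stripped FBS.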

[10] = qHTS assay to identify small molecule agonists of the sonic hedgehog signaling (Shh) pathway (AID 1259368; calls by dose curve;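 also: NIH/3T3-derived 3T3Gli1-Luc cells carrying a stable Gli1-driven firefly luciferase reporter; series mostly up to about 92 µM; nearly all actives have a fitted effect of over 15% in size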)
In short: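 A Gli1 transcriptional response element controlled firefly luciferase in 3T3Gli1-Luc cells. Compounds and a positive control were added 4 hr after plating, and cells were incubated a further 24 hr at 37 C before luminescence detection.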
% is scaled to controls: 0 for no effect and ±100 for the full control effect.

CC1(C)O[C@H]2CC(=O)OC[C@]23[C@H]2CC[C@@]4(C)[C@H](c5ccoc5)OC(=O)[C@H]5O[C@]54[C@]2(C)C(=O)C[C@@H]13
inactive: Potency [1] | outcome [2] | outcome [3] | outcome [4] | Potency [5] | Potency [6] | Potency [7] | outcome [8] | outcome [9]

CC(=O)CCc1ccc(OC(C)=O)cc1
inactive: Potency [1] | outcome [2] | outcome [3] | outcome [4] | Potency [7] | outcome [8] | outcome [9]

CCCCOCC(C)O (stereo not given)
inactive: Potency [1] | outcome [2] | outcome [3] | outcome [4] | outcome [10] | outcome [8] | outcome [9]

CCCCC1CCC(O)CC1 (stereo not given)
inactive: Potency [1] | outcome [2] | outcome [3] | outcome [4] | outcome [10] | outcome [8] | outcome [9]

COc1ccc2c(c1)c1c3n2CCN(C)C3=NCC1
inactive: Potency [1] | outcome [2] | outcome [3] | outcome [4] | outcome [10] | outcome [8] | outcome [9]

O=S(=O)(O)c1ccc2c(N=Nc3ccc(S(=O)(=O)O)c4ccccc34)c(O)c(S(=O)(=O)O)cc2c1
inactive: activity change, negative = inhibition [1] 1.26% [at 8.39 µM] | activity change, negative = cytotoxicity [2] -10.4% [at 8.39 µM] | viability change, negative = cytotoxic [3] -12.8% [at 8.39 µM] | viability change, negative = cytotoxic [4] -12.4% [at 8.39 µM] | activity change [10] -2.14% [at 8.39 µM] | activity change, negative = cytotoxicity [8] -15.5% [at 8.39 µM] | activity change, negative = cytotoxicity [9] 3.66% [at 8.39 µM]

CC1=C(C(=O)O)N2C(=O)[C@@H](NC(=O)[C@H](N)C3=CCC=CC3)[C@H]2SC1
inactive: Potency [1] | outcome [2] | outcome [3] | outcome [4] | Potency [5] | outcome [8]

O=C(O)[C@H](O)c1ccccc1
inactive: Potency [1] | outcome [2] | outcome [3] | outcome [4] | outcome [10] | outcome [8] | outcome [9]

CC(C)[C@H]1CC[C@H](C)C[C@@H]1O
inactive: Potency [1] | outcome [2] | outcome [3] | outcome [4] | Potency [6] | Potency [7] | outcome [8] | outcome [9]

CCCCCC/C=C/C(=O)OC
inactive: Potency [1] | outcome [2] | outcome [3] | outcome [4] | Potency [5] | Potency [6] | outcome [8] | outcome [9]

Nc1nc(-c2ccccc2)c(Br)c(=O)[nH]1
inactive: Potency [1] | outcome [2] | outcome [3] | outcome [4] | outcome [10] | outcome [8] | outcome [9]

OC[C@@H](O)C(O)[C@@H](O)CO (stereo not given in full)
inactive: Potency [1] | outcome [2] | outcome [3] | outcome [4] | Potency [5] | outcome [8] | outcome [9]

CCCCOC(=O)C(C)O (stereo not given)
inactive: Potency [1] | outcome [2] | outcome [3] | outcome [4] | outcome [10] | outcome [8] | outcome [9]

O/N=C/C=N/O
inactive: Potency [1] | outcome [2] | outcome [3] | outcome [4] | Potency [5] | Potency [6] | Potency [7] | outcome [8]

CC(C)Cn1cnc2c1c(=O)n(C)c(=O)n2C
inactive: Potency [1] | outcome [2] | outcome [3] | outcome [4] | outcome [8]

N[C@@H](Cc1ccc(O)cc1)C(=O)O
inactive: activity change, negative = inhibition [1] 6.85% [at 8.39 µM] | activity change, negative = cytotoxicity [2] 0.0609% [at 8.39 µM] | viability change, negative = cytotoxic [3] -1.95% [at 8.39 µM] | viability change, negative = cytotoxic [4] 0.133% [at 8.39 µM] | activity change [10] -0.171% [at 8.39 µM] | activity change, negative = cytotoxicity [8] 0.232% [at 8.39 µM] | activity change, negative = cytotoxicity [9] 10.1% [at 8.39 µM]

COc1cc2c(cc1OC)C(=O)C(CC1CCN(Cc3ccccc3)CC1)C2 (stereo not given)
inactive: Potency [1] | outcome [2] | outcome [3] | outcome [4] | outcome [8] | outcome [9]

CC(=O)Nc1ccc(OC(=O)c2ccccc2OC(C)=O)cc1
active: Potency [1] 23.7 µM
inactive: outcome [2] | outcome [3] | outcome [4] | outcome [10] | outcome [8] | outcome [9]

C=CC(=O)CCCCC
inactive: Potency [1] | outcome [2] | outcome [3] | outcome [4] | outcome [10] | outcome [8] | outcome [9]

CCC(C)C(C)=O (stereo not given)
inactive: Potency [1] | outcome [2] | outcome [3] | outcome [4] | Potency [5] | Potency [6] | outcome [8] | outcome [9]

O=NN(CCCl)C(=O)NC1CCCCC1
inactive: Potency [1] | outcome [2] | outcome [3] | outcome [4] | Potency [5] | Potency [6] | Potency [7] | outcome [8] | outcome [9]

O=C1CCC(=O)N1Cl
inactive: Potency [1] | outcome [2] | outcome [3] | outcome [4] | Potency [6] | Potency [7] | outcome [8] | outcome [9]

CO/N=C(/C(=O)N[C@@H]1C(=O)N2C(C(=O)[O-])=C(C[n+]3ccn4ncccc43)CS[C@H]12)c1nsc(N)n1
inactive: Potency [1] | outcome [2] | outcome [3] | outcome [4] | Potency [5] | Potency [6] | outcome [8]

C[C@@H](O)C(=O)O
inactive: Potency [1] | outcome [2] | outcome [3] | outcome [4] | outcome [10] | outcome [8] | outcome [9]

O=C(O)CCCCCC(=O)O
inactive: Potency [1] | outcome [2] | outcome [3] | outcome [4] | Potency [5] | outcome [8] | outcome [9]
